# Reference: PubChem BioAssay (NCI)
# The panel holds about 79,000 compounds, 15% with a hit somewhere; the sample as a whole holds those more often. A number with no mark means an inactive call. Calls of active or inactive are those of the source. No stated cut-off is given here; in the data, active means growth inhibition above about 70%; inactive means the rest.
# Columns and labels:
# [1] = NCI Yeast Anticancer Drug Screen. Data for the rad52 strain (AID 147);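 further: 0% = growth of vehicle-treated control cultures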; details: S. cerevisiae rad52 mutant growth inhibition, active compounds read high
# Outline: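 Growth of repair-deficient yeast cells was compared between compound-treated and vehicle-treated cultures to give percent inhibition.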
# [2] = NCI Yeast Anticancer Drug Screen. Data for the wt1 strain (AID 149);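 further: 0% = growth of vehicle-treated wt1 cultures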; details: S. cerevisiae wt1 strain (SPY 50644) growth inhibition, active compounds read high
# Outline: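 Using yeast strain wt1, compound-induced growth inhibition was determined against vehicle-treated cultures.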
# [3] = NCI Yeast Anticancer Drug Screen. Data for the rad50EPP+ strain (AID 151);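 further: 0% = growth of vehicle-treated control cultures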; details: S. cerevisiae rad50 mutant strain, active compounds read high
# Outline: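 Measured: growth inhibition of rad50EPP+ yeast. Reference: vehicle-treated controls. Screen uses strains with defined genetic alterations in DNA damage repair or cell cycle control.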
# [4] = NCI Yeast Anticancer Drug Screen. Data for the mgt1 strain (AID 153); details: S. cerevisiae mgt1 mutant growth inhibition, active compounds read high
# Outline: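 Compounds were applied to mgt1 mutant yeast, and growth was then compared against vehicle-treated control cultures to give percent inhibition.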
# [5] = NCI Yeast Anticancer Drug Screen. Data for the rad50 strain (AID 155);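 further: 0% = growth of vehicle-only cultures of the same strain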; details: S. cerevisiae rad50 strain growth inhibition, active compounds read high
# Outline: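 Relative growth inhibition (compound vs vehicle) was measured in yeast with a defined repair-gene alteration.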
# [6] = NCI Yeast Anticancer Drug Screen. Data for the mec2-1 strain (AID 157); details: S. cerevisiae mec2-1 strain, active compounds read high
# Outline: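 Compounds were applied to mec2-1 yeast cells. Their growth was then compared with that of vehicle-treated cultures to give growth inhibition.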
# [7] = NCI Yeast Anticancer Drug Screen. Data for the rad14 strain (AID 159);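 further: 0% = growth of vehicle-treated control cultures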; details: S. cerevisiae rad14 strain growth inhibition, active compounds read high
# Outline: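 Screen for anticancer potential: a yeast strain altered in DNA damage repair is grown with compound, and reduced growth is quantified against vehicle controls.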
# [8] = NCI Yeast Anticancer Drug Screen. Data for the sgs1 mgt1 strain (AID 161);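 further: 0% = growth of cultures given vehicle only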; details: S. cerevisiae sgs1 mgt1 strain, active compounds read high
# Outline: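 Compounds are added to genetically altered yeast, and growth is compared with cultures given vehicle alone to give percent inhibition.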
# [9] = NCI Yeast Anticancer Drug Screen. Data for the CLN2oe strain (AID 163);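 further: 0% = growth of vehicle-only control cultures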; details: S. cerevisiae CLN2oe strain, active compounds read high
# Outline: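 Cells of an engineered yeast line with disturbed cell-cycle regulation are treated with compound. Inhibition of growth is then calculated relative to the vehicle-treated reference.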
# [10] = NCI Yeast Anticancer Drug Screen. Data for the cln2 rad14 strain (AID 165);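 further: 0% = growth equal to vehicle treated cultures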; details: S. cerevisiae cln2 rad14 strain, active compounds read high
# Outline: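 Strain: cln2 rad14 yeast, altered in cell cycle control and DNA damage repair. Read-out: growth inhibition vs vehicle.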
# [11] = NCI Yeast Anticancer Drug Screen. Data for the bub3 strain (AID 167); details: S. cerevisiae bub3 mutant strain, active compounds read high
# Outline: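 Screening used yeast with an engineered genetic alteration affecting cell cycle control. Compound-exposed cultures were compared with vehicle cultures, and reduced growth was taken as inhibition.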
# [12] = NCI Yeast Anticancer Drug Screen. Data for the wt2 strain (AID 169);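 further: 0% = growth of vehicle-treated yeast cultures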; details: S. cerevisiae wt2 strain growth inhibition, active compounds read high
# Outline: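 Growth of compound-treated yeast is measured and expressed as inhibition relative to vehicle-only controls.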
# [13] = NCI Yeast Anticancer Drug Screen. Data for the mlh1 strain (AID 171);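 further: 0% = growth of vehicle-treated control cultures of the same strain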; details: S. cerevisiae mlh1 strain growth inhibition, active compounds read high
# Outline: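 Test agents were incubated with yeast bearing a defined DNA damage repair or cell cycle control alteration; values are growth inhibition normalised to vehicle-treated cultures.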
# [14] = NCI Yeast Anticancer Drug Screen. Data for the sgs1 strain (AID 173);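 further: 0% = growth of vehicle-only control cultures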; details: S. cerevisiae sgs1 mutant, active compounds read high
# Outline: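 Strain with an altered DNA repair or cell cycle pathway exposed to compound. Growth then measured. Value = inhibition versus vehicle control.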
# [15] = NCI Yeast Anticancer Drug Screen. Data for the mlh1 rad18 strain (AID 175); details: S. cerevisiae mlh1 rad18 strain growth inhibition, active compounds read high
# Outline: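 A repair-deficient yeast strain is exposed to test compound, and growth is scored relative to vehicle-treated controls.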
# [16] = NCI Yeast Anticancer Drug Screen. Data for the rad18 strain (AID 177); details: S. cerevisiae rad18 mutant growth inhibition, active compounds read high
# Outline: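 DNA-repair-defective yeast; compound treatment; growth inhibition scored against vehicle.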
# [17] = at 5.0 µM (retest, dose inferred, filed as 0.5)
# [18] = at 50.0 µM (retest, dose inferred, filed as 5.0)
smiles,measurement,setting,value
O=C1NC(=S)NC(=O)C1=Cc1ccc([N+](=O)[O-])o1,growth inhibition,[1]; at 1.2 µM,-50%
same,growth inhibition,[1]; at 3.7 µM,-58%
same,growth inhibition,[1]; at 11.0 µM,-6%
same,growth inhibition,[1]; at 33.0 µM,57%
same,growth inhibition,[1]; at 100.0 µM,85% (active)
same,growth inhibition,[2]; at 1.2 µM,-18%
same,growth inhibition,[2]; at 3.7 µM,-4%
same,growth inhibition,[2]; at 11.0 µM,-1%
same,growth inhibition,[2]; at 33.0 µM,-1%
same,growth inhibition,[2]; at 100.0 µM,6%
same,growth inhibition,[3]; at 1.2 µM,11%
same,growth inhibition,[3]; at 3.7 µM,23%
same,growth inhibition,[3]; at 11.0 µM,61%
same,growth inhibition,[3]; at 33.0 µM,87% (active)
same,growth inhibition,[3]; at 100.0 µM,92% (active)
same,growth inhibition,[4]; at 1.2 µM,15%
same,growth inhibition,[4]; at 3.7 µM,20%
same,growth inhibition,[4]; at 11.0 µM,41%
same,growth inhibition,[4]; at 33.0 µM,58%
same,growth inhibition,[4]; at 100.0 µM,79% (active)
same,growth inhibition,[5]; at 1.2 µM,12%
same,growth inhibition,[5]; at 3.7 µM,17%
same,growth inhibition,[5]; [17],25%
same,growth inhibition,[5]; at 11.0 µM,36%
same,growth inhibition,[5]; at 33.0 µM,66%
same,growth inhibition,[5]; [18],69%
same,growth inhibition,[5]; at 50.0 µM,77.6% (active)
same,growth inhibition,[5]; at 100.0 µM,87% (active)
same,growth inhibition,[6]; at 1.2 µM,-16%
same,growth inhibition,[6]; at 3.7 µM,-20%
same,growth inhibition,[6]; [17],-19%
same,growth inhibition,[6]; at 11.0 µM,-12%
same,growth inhibition,[6]; at 33.0 µM,0%
same,growth inhibition,[6]; [18],-4%
same,growth inhibition,[6]; at 50.0 µM,3.2%
same,growth inhibition,[6]; at 100.0 µM,87% (active)
same,growth inhibition,[7]; at 1.2 µM,5%
same,growth inhibition,[7]; at 3.7 µM,-10%
same,growth inhibition,[7]; at 11.0 µM,-7%
same,growth inhibition,[7]; at 33.0 µM,16%
same,growth inhibition,[7]; at 100.0 µM,36%
same,growth inhibition,[8]; [17],1%
same,growth inhibition,[8]; [18],36%
same,growth inhibition,[8]; at 50.0 µM,48%
same,growth inhibition,[9]; at 1.2 µM,9%
same,growth inhibition,[9]; at 3.7 µM,-1%
same,growth inhibition,[9]; at 11.0 µM,5%
same,growth inhibition,[9]; at 33.0 µM,-9%
same,growth inhibition,[9]; at 100.0 µM,82% (active)
same,growth inhibition,[10]; [17],16%
same,growth inhibition,[10]; [18],35%
same,growth inhibition,[10]; at 50.0 µM,16.7%
same,growth inhibition,[11]; at 1.2 µM,11%
same,growth inhibition,[11]; at 3.7 µM,-9%
same,growth inhibition,[11]; [17],2%
same,growth inhibition,[11]; at 11.0 µM,-24%
same,growth inhibition,[11]; at 33.0 µM,-28%
same,growth inhibition,[11]; [18],10%
same,growth inhibition,[11]; at 50.0 µM,4.45%
same,growth inhibition,[11]; at 100.0 µM,53%
same,growth inhibition,[12]; at 1.2 µM,-20%
same,growth inhibition,[12]; at 3.7 µM,-12%
same,growth inhibition,[12]; at 11.0 µM,2%
same,growth inhibition,[12]; at 33.0 µM,-8%
same,growth inhibition,[12]; at 100.0 µM,64%
same,growth inhibition,[13]; at 1.2 µM,15%
same,growth inhibition,[13]; at 3.7 µM,33%
same,growth inhibition,[13]; at 11.0 µM,21%
same,growth inhibition,[13]; at 33.0 µM,41%
same,growth inhibition,[13]; at 100.0 µM,81% (active)
same,growth inhibition,[14]; at 1.2 µM,-11%
same,growth inhibition,[14]; at 3.7 µM,2%
same,growth inhibition,[14]; at 11.0 µM,10%
same,growth inhibition,[14]; at 33.0 µM,32%
same,growth inhibition,[14]; at 100.0 µM,54%
same,growth inhibition,[15]; [17],-15%
same,growth inhibition,[15]; [18],2%
same,growth inhibition,[15]; at 50.0 µM,64%
same,growth inhibition,[16]; at 1.2 µM,21%
same,growth inhibition,[16]; at 3.7 µM,16%
same,growth inhibition,[16]; at 11.0 µM,57%
same,growth inhibition,[16]; at 33.0 µM,83% (active)
same,growth inhibition,[16]; at 100.0 µM,92% (active)
CCC(=O)OC1CCn2c1nc1c2C(=O)C(C)=C(N2CC2)C1=O (stereo unspecified),growth inhibition,[1]; at 1.2 µM,-5%
same,growth inhibition,[1]; at 3.7 µM,26%
same,growth inhibition,[1]; at 11.0 µM,17%
same,growth inhibition,[1]; at 33.0 µM,41%
same,growth inhibition,[1]; at 100.0 µM,82% (active)
same,growth inhibition,[2]; at 1.2 µM,4%
same,growth inhibition,[2]; at 3.7 µM,-7%
same,growth inhibition,[2]; at 11.0 µM,-11%
same,growth inhibition,[2]; at 33.0 µM,-8%
same,growth inhibition,[2]; at 100.0 µM,2%
same,growth inhibition,[3]; at 1.2 µM,12%
same,growth inhibition,[3]; at 3.7 µM,1%
same,growth inhibition,[3]; at 11.0 µM,-9%
same,growth inhibition,[3]; at 33.0 µM,7%
same,growth inhibition,[3]; at 100.0 µM,25%
same,growth inhibition,[4]; at 1.2 µM,7%
same,growth inhibition,[4]; at 3.7 µM,-7%
same,growth inhibition,[4]; at 11.0 µM,-1%
same,growth inhibition,[4]; at 33.0 µM,6%
same,growth inhibition,[4]; at 100.0 µM,16%
same,growth inhibition,[5]; at 1.2 µM,18%
same,growth inhibition,[5]; at 3.7 µM,-3%
same,growth inhibition,[5]; [17],48%
same,growth inhibition,[5]; at 11.0 µM,18%
same,growth inhibition,[5]; at 33.0 µM,34%
same,growth inhibition,[5]; [18],87% (active)
same,growth inhibition,[5]; at 50.0 µM,55.8%
same,growth inhibition,[5]; at 100.0 µM,78% (active)
same,growth inhibition,[6]; at 1.2 µM,-7%
same,growth inhibition,[6]; at 3.7 µM,-2%
same,growth inhibition,[6]; [17],38%
same,growth inhibition,[6]; at 11.0 µM,6%
same,growth inhibition,[6]; at 33.0 µM,20%
same,growth inhibition,[6]; [18],64%
same,growth inhibition,[6]; at 50.0 µM,70.4% (active)
same,growth inhibition,[6]; at 100.0 µM,64%
same,growth inhibition,[7]; at 1.2 µM,8%
same,growth inhibition,[7]; at 3.7 µM,7%
same,growth inhibition,[7]; at 11.0 µM,14%
same,growth inhibition,[7]; at 33.0 µM,38%
same,growth inhibition,[7]; at 100.0 µM,79% (active)
same,growth inhibition,[8]; [17],20%
same,growth inhibition,[8]; [18],66%
same,growth inhibition,[8]; at 50.0 µM,71.4% (active)
same,growth inhibition,[9]; at 1.2 µM,-41%
same,growth inhibition,[9]; at 3.7 µM,-44%
same,growth inhibition,[9]; at 11.0 µM,-43%
same,growth inhibition,[9]; at 33.0 µM,-39%
same,growth inhibition,[9]; at 100.0 µM,-19%
same,growth inhibition,[10]; [17],14%
same,growth inhibition,[10]; [18],54%
same,growth inhibition,[10]; at 50.0 µM,57.6%
same,growth inhibition,[11]; at 1.2 µM,9%
same,growth inhibition,[11]; at 3.7 µM,-3%
same,growth inhibition,[11]; [17],-24%
same,growth inhibition,[11]; at 11.0 µM,-9%
same,growth inhibition,[11]; at 33.0 µM,-14%
same,growth inhibition,[11]; [18],-11%
same,growth inhibition,[11]; at 50.0 µM,-7.05%
same,growth inhibition,[11]; at 100.0 µM,13%
same,growth inhibition,[12]; at 1.2 µM,-30%
same,growth inhibition,[12]; at 3.7 µM,-35%
same,growth inhibition,[12]; at 11.0 µM,-29%
same,growth inhibition,[12]; at 33.0 µM,-19%
same,growth inhibition,[12]; at 100.0 µM,16%
same,growth inhibition,[13]; at 1.2 µM,5%
same,growth inhibition,[13]; at 3.7 µM,24%
same,growth inhibition,[13]; at 11.0 µM,-11%
same,growth inhibition,[13]; at 33.0 µM,-10%
same,growth inhibition,[13]; at 100.0 µM,24%
same,growth inhibition,[14]; at 1.2 µM,14%
same,growth inhibition,[14]; at 3.7 µM,30%
same,growth inhibition,[14]; at 11.0 µM,37%
same,growth inhibition,[14]; at 33.0 µM,55%
same,growth inhibition,[14]; at 100.0 µM,80% (active)
same,growth inhibition,[15]; [17],45%
same,growth inhibition,[15]; [18],73% (active)
same,growth inhibition,[15]; at 50.0 µM,69%
same,growth inhibition,[16]; at 1.2 µM,60%
same,growth inhibition,[16]; at 3.7 µM,75% (active)
same,growth inhibition,[16]; at 11.0 µM,87% (active)
same,growth inhibition,[16]; at 33.0 µM,90% (active)
same,growth inhibition,[16]; at 100.0 µM,91% (active)
